From ChEMBL document CHEMBL1961873, “Compounds: GSK PKIS; Assays: Nanosyn kinase panel” (2012)

How the values were obtained:
[1] = biological target: T1, Tyrosine-protein kinase receptor TYRO3 (Homo sapiens) (UniProt Q06418); details: at 1 µM
T1 sequence (whole entry): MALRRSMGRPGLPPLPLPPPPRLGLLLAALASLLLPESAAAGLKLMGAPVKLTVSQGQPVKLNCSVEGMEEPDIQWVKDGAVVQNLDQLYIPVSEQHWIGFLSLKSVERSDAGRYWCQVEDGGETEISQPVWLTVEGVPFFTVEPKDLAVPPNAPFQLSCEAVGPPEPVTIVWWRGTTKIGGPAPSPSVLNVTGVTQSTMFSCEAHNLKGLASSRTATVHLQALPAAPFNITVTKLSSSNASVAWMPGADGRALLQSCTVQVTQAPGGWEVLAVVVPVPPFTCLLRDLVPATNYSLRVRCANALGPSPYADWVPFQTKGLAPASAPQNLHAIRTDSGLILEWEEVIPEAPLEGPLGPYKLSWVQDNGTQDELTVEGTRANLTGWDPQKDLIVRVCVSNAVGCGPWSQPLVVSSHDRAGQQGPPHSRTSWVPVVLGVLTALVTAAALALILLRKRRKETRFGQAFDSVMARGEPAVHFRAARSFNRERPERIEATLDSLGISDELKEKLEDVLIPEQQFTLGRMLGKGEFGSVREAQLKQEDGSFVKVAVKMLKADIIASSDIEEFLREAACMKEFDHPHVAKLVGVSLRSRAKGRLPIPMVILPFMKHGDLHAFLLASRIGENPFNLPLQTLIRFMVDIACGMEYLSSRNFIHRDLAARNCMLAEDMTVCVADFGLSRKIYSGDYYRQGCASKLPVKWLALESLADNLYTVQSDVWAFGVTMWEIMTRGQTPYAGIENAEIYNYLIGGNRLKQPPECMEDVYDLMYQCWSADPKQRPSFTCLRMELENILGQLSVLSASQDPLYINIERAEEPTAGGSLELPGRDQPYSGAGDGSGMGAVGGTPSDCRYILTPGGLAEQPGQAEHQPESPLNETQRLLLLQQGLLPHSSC

[2] = biological target: Tyrosine-protein kinase Yes (Homo sapiens) (UniProt P07947); details: at 0.1 µM
[3] = biological target: Tyrosine-protein kinase Yes (Homo sapiens) (UniProt P07947); details: at 1 µM
[4] = biological target: T2, Tyrosine-protein kinase ZAP-70 (Homo sapiens) (UniProt P43403); details: at 0.1 µM
T2 sequence (whole entry): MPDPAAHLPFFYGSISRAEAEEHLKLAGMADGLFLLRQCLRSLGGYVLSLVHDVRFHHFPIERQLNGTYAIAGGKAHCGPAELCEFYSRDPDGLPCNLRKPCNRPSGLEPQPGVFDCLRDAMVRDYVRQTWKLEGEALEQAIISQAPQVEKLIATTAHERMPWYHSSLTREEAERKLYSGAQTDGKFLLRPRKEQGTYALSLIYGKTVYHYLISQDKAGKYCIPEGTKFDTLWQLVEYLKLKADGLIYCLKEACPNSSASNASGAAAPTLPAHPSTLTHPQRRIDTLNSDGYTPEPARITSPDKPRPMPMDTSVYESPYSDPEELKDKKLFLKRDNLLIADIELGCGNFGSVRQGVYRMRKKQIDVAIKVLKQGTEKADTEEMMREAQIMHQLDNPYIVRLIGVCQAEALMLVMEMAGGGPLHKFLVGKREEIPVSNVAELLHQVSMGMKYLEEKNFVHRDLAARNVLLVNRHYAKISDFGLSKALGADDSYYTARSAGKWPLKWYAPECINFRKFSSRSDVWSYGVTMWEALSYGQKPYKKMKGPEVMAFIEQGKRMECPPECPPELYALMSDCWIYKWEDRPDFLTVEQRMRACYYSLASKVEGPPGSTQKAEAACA

[5] = biological target: T2, Tyrosine-protein kinase ZAP-70 (Homo sapiens); details: at 1 µM
[6] = biological target: Serine/threonine-protein kinase B-raf (Homo sapiens) (UniProt P15056); details: at 0.1 µM
[7] = biological target: Serine/threonine-protein kinase B-raf (Homo sapiens) (UniProt P15056); details: at 1 µM
[8] = system: Serine/threonine-protein kinase B-raf (Homo sapiens), P15056 [V600E]; details: at 0.1 µM
[9] = system: Serine/threonine-protein kinase B-raf (Homo sapiens), P15056 [V600E]; details: at 1 µM
[10] = biological target: RAF proto-oncogene serine/threonine-protein kinase (Homo sapiens) (UniProt P04049); details: at 0.1 µM
[11] = biological target: RAF proto-oncogene serine/threonine-protein kinase (Homo sapiens) (UniProt P04049); details: at 1 µM
[12] = biological target: T3, Interleukin-1 receptor-associated kinase 4 (Homo sapiens) (UniProt Q9NWZ3); details: at 0.1 µM
T3 sequence (whole entry): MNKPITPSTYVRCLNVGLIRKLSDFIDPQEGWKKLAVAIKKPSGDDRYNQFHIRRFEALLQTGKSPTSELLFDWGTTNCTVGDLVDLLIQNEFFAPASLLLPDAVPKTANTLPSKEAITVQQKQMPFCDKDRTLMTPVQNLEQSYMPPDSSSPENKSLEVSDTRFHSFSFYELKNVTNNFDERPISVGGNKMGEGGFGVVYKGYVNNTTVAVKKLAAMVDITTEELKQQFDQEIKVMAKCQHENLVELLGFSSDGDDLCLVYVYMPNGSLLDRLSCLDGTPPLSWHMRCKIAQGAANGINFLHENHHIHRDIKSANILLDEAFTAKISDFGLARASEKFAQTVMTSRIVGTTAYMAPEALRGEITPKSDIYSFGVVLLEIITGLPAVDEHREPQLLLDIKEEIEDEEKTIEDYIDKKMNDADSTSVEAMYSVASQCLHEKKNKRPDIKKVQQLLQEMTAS

[13] = biological target: T3, Interleukin-1 receptor-associated kinase 4 (Homo sapiens); details: at 1 µM
[14] = biological target: Leucine-rich repeat serine/threonine-protein kinase 2 (Homo sapiens) (UniProt Q5S007); details: at 0.1 µM
[15] = biological target: Leucine-rich repeat serine/threonine-protein kinase 2 (Homo sapiens) (UniProt Q5S007); details: at 1 µM
[16] = system: Leucine-rich repeat serine/threonine-protein kinase 2 (Homo sapiens), Q5S007 [G2019S]; details: at 0.1 µM
[17] = system: Leucine-rich repeat serine/threonine-protein kinase 2 (Homo sapiens), Q5S007 [G2019S]; details: at 1 µM

Tyrosine-protein kinase Yes (Homo sapiens), sequence (P07947 2-543 limits assumed): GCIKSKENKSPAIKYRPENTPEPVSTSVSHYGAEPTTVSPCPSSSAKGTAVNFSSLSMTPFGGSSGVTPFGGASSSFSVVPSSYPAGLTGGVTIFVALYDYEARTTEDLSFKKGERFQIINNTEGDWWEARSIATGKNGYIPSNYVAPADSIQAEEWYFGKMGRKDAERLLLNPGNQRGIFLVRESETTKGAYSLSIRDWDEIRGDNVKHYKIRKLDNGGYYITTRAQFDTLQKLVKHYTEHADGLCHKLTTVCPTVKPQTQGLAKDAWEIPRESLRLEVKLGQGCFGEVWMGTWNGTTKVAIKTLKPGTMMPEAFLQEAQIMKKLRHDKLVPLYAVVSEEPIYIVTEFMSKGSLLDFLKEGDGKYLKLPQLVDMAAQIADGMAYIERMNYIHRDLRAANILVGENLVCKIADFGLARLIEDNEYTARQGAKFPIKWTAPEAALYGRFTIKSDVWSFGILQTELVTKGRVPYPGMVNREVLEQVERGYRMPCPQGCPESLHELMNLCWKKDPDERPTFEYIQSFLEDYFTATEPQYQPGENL
RAF proto-oncogene serine/threonine-protein kinase (Homo sapiens), sequence (P04049 whole entry): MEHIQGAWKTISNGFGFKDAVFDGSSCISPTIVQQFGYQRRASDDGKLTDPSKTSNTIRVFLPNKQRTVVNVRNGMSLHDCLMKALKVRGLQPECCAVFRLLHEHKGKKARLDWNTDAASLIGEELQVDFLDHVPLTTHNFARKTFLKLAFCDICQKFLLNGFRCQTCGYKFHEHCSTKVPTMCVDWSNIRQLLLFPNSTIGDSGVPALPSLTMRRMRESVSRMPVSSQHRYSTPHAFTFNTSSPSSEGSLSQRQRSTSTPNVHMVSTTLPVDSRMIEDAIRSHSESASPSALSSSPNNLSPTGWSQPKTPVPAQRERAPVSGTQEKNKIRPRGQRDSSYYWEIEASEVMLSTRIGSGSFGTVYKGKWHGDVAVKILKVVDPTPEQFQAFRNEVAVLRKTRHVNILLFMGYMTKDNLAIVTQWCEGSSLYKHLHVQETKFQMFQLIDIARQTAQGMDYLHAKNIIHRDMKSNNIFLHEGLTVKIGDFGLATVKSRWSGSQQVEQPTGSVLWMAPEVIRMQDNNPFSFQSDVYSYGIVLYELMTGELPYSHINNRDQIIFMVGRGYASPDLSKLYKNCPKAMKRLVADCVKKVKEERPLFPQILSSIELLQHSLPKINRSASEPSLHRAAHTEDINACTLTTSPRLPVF
Serine/threonine-protein kinase B-raf (Homo sapiens), P15056 [V600E], sequence (P15056 whole entry V600E): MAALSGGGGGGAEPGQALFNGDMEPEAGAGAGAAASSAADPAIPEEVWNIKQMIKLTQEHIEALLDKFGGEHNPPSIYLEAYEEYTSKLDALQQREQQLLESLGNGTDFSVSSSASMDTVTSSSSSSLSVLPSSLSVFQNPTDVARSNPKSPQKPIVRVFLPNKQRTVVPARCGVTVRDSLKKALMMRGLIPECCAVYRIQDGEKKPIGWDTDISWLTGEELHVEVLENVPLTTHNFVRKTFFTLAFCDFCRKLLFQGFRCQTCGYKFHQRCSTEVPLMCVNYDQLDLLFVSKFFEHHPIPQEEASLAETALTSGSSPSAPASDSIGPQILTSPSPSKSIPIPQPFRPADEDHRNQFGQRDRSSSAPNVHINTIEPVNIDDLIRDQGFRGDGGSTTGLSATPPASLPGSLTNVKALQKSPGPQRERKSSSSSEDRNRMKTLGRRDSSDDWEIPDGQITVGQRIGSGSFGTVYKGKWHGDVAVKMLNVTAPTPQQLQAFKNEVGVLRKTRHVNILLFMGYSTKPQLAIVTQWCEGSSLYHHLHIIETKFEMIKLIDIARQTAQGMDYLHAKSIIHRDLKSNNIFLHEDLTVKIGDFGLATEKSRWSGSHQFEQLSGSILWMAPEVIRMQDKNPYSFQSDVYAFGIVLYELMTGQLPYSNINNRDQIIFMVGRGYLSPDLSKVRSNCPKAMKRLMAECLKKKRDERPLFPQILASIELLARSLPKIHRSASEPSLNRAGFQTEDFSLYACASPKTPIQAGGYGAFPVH
Serine/threonine-protein kinase B-raf (Homo sapiens), sequence (P15056 whole entry): as the sequence (P15056 whole entry V600E) above, with E600V counted along it
Leucine-rich repeat serine/threonine-protein kinase 2 (Homo sapiens), Q5S007 [G2019S], sequence (Q5S007 whole entry G2019S): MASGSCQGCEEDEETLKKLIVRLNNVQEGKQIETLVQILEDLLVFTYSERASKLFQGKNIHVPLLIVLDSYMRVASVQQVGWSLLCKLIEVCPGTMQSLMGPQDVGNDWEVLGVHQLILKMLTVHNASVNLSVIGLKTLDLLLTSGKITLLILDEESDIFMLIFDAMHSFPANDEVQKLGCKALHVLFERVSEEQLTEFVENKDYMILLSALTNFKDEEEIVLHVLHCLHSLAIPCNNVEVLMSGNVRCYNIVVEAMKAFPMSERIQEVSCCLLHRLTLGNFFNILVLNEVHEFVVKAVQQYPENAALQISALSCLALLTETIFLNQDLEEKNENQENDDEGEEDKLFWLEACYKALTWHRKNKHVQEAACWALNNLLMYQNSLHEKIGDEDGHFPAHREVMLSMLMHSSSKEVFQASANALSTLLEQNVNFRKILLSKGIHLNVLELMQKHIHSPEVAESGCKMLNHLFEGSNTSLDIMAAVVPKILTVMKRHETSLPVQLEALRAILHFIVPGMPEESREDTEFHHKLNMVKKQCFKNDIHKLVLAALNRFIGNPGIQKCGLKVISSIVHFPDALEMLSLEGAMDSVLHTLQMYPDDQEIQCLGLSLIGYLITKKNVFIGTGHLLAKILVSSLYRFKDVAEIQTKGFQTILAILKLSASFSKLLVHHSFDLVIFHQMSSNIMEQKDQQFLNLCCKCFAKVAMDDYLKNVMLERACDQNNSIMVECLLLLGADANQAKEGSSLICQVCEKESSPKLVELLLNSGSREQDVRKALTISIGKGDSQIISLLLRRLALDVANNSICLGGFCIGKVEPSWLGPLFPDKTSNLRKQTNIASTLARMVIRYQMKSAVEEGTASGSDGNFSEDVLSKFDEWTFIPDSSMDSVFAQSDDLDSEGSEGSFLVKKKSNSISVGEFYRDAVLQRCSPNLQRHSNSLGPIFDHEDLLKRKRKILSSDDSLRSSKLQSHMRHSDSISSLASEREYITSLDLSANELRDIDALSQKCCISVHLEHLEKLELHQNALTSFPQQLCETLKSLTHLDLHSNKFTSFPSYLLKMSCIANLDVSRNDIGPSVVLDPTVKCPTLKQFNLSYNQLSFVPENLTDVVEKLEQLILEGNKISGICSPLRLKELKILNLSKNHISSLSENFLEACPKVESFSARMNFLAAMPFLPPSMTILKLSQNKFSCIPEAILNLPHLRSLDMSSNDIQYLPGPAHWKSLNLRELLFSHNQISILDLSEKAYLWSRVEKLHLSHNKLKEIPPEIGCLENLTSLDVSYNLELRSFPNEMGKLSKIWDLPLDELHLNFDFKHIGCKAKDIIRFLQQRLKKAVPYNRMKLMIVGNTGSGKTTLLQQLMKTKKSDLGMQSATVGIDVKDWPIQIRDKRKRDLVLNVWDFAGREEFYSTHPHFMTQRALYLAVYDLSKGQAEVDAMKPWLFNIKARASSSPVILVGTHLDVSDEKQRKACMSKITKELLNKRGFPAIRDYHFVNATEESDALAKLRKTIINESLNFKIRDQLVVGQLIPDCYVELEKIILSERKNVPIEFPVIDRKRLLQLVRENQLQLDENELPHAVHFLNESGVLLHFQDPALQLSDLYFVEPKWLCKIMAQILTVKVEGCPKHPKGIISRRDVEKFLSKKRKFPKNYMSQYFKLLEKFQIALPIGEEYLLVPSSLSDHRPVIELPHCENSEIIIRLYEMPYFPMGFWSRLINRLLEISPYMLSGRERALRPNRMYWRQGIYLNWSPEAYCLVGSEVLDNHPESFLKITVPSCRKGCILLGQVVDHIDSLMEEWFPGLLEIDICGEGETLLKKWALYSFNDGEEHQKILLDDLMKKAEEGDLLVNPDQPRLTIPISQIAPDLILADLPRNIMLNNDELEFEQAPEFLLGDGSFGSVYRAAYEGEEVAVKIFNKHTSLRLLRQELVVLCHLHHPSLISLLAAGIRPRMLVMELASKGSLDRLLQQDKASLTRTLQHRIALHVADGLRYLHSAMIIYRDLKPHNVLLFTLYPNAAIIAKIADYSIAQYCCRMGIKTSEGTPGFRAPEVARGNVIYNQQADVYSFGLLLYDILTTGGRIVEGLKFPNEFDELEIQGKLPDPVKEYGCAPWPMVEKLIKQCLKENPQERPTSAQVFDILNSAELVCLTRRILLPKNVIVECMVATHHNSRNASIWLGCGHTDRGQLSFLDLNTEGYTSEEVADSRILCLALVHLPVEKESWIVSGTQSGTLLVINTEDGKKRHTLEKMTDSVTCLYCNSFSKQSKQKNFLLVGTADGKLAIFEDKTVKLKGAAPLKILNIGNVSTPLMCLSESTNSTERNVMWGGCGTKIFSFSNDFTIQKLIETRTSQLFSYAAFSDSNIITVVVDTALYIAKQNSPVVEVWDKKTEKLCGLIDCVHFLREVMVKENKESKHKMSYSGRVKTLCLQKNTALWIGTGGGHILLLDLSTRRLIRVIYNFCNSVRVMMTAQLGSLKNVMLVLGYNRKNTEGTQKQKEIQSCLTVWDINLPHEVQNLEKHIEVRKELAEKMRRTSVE
Leucine-rich repeat serine/threonine-protein kinase 2 (Homo sapiens), sequence (Q5S007 whole entry): as the sequence (Q5S007 whole entry G2019S) above, with S2019G counted along it

SMILES	inhibition [1]	inhibition [2]	inhibition [3]	inhibition [4]	inhibition [5]	inhibition [6]	inhibition [7]	inhibition [8]	inhibition [9]	inhibition [10]	inhibition [11]	inhibition [12]	inhibition [13]	inhibition [14]	inhibition [15]	inhibition [16]	inhibition [17]
CCn1c(-c2nonc2N)nc2ccncc21	-0.39%	1.81%	-1.91%	7.67%	3.68%	2.92%	2.33%	1.64%	3.84%	6.58%	14%	2.09%	0.65%	1.49%	2.85%	1.49%	6.2%
Cc1nn(C)c2cc(N(C)c3ccnc(Nc4cccc(S(N)(=O)=O)c4)n3)ccc12	29.9%	9.9%	45.6%	-2.66%	16%	4.26%	7.71%	4.01%	6.87%	-2.36%	3.83%	2.51%	6.18%	1.65%	7%	4.07%	12.3%
COc1cc2ncn(-c3cc(OCc4ccccc4Cl)c(C(N)=O)s3)c2cc1OC	9.65%	3.58%	17.9%	-2.94%	0.47%	2.05%	2.15%	1.45%	2.82%	0.16%	0.88%	2.64%	0.8%	2.12%	14.5%	12%	54.5%
Cn1cc(C=C2C(=O)Nc3cccnc32)c2ccccc21	13.2%	5.4%	45.1%	1.96%	11.5%	3.28%	6.52%	2.79%	5.11%	-3.3%		6.41%	5.04%	8.55%	20.8%	15%	55.4%
O=C1NC(=O)C(c2ccc(Cl)cc2)=C1Nc1ccc(Cl)c(C(=O)O)c1	-3.28%	-3.3%	0.94%	-3.81%	-2.06%	-1.66%	-3.28%	-4%	-3.77%	-4.76%		-1.49%	-0.81%	-0.67%	0.65%	1.27%	3.84%
COc1cc(C=NNc2ncnc3c2cnn3-c2ccccc2)ccc1O	33.5%	21.5%	64.9%	3.12%	9.72%	2.6%	2.66%	2.03%	2.54%	-0.56%	-6.14%	-2.02%	3.98%	7.59%	22.3%	7.59%	40.8%
Cc1cccc(-c2n[nH]cc2-c2ccc3ncccc3n2)n1	1.88%	1.95%	9.98%	3.21%	1.47%	1.47%	1.32%	0.26%	1.23%	-0.77%		1.85%	0.21%	1.67%	10.1%	2.43%	10.6%
NCc1ccc(-c2nc(-c3ccc(Cl)c(O)c3)c(-c3ccncc3)[nH]2)cc1	5.26%	5.85%	37.7%	0.84%	1.92%					6.34%	76.6%	3%	0.37%	1.04%	1.56%	1.02%	4.61%
